PubChem BioAssay (Tox21)
Results filed as inconclusive are left out. Where a call stands in place of a potency, no number is given. Some structures have more than one record in an assay (separate samples or runs), and their calls can disagree. The source made the active and inactive calls. Unless noted, calls follow the shape of the dose curve; as a rule, active = well fitted curve in the direction sought with a large enough effect in the repeat runs; inconclusive = weak or mixed curves; inactive = no such curve, though single readings can be large; an effect the other way counts as inactive or inconclusive.

Key:
[1] = A CellTox Green Cytotoxicity Assay to monitor cytotoxicity in HepG2 cells - 8 hour (AID 1224890); also: nearly all actives have a fitted effect of over 45% in size
Method in brief: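 First, HepG2 cells (600/well) mixed with reagent were plated; second, after 5 h at 37 C they received compounds via pintool; third, fluorescence was measured at 0 h through 40 h at 8 h intervals.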

[2] = qHTS assay to identify small molecule antagonists of the estrogen receptor alpha (ER-alpha) signaling pathway using the BG1 cell line in the presence of 0.1 nM 17-beta-estradiol - cell viability counter screen (AID 1259241); also: nearly all actives have a fitted effect of over 40% in size
Method in brief: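 Following 5 days in phenol red-free medium with charcoal-stripped serum, VM7Luc4E2 cells received test compounds alongside 0.1 nM 17beta-estradiol (final) at 37C for 22 hr. Live cells were then quantified via protease-substrate fluorescence.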

[3] = qHTS assay to identify small molecule antagonists of the androgen receptor (AR) signaling pathway using the MDA cell line in the presence of 0.5 nM R1881 - cell viability counter screen (AID 1259242); also: nearly all actives have a fitted effect of over 45% in size
Method in brief: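 qHTS format. MDA-kb2 (MMTV-luc, AR/GR responsive) + cpd + 0.5 nM R1881 final, 16 hr 37C/0% CO2 → CellTiter-Fluor 30 min → fluorescence intensity.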

[4] = biological target: Estrogen receptor (Homo sapiens) (UniProt P03372); test: qHTS assay to identify small molecule antagonists of the estrogen receptor alpha (ER-alpha) signaling pathway using the BG1 cell line in the presence of 0.1 nM 17-beta-estradiol (AID 1259244); also: nearly all actives have a fitted effect of over 50% in size
Sequence of Estrogen receptor (Homo sapiens) (P03372 whole entry, looked up): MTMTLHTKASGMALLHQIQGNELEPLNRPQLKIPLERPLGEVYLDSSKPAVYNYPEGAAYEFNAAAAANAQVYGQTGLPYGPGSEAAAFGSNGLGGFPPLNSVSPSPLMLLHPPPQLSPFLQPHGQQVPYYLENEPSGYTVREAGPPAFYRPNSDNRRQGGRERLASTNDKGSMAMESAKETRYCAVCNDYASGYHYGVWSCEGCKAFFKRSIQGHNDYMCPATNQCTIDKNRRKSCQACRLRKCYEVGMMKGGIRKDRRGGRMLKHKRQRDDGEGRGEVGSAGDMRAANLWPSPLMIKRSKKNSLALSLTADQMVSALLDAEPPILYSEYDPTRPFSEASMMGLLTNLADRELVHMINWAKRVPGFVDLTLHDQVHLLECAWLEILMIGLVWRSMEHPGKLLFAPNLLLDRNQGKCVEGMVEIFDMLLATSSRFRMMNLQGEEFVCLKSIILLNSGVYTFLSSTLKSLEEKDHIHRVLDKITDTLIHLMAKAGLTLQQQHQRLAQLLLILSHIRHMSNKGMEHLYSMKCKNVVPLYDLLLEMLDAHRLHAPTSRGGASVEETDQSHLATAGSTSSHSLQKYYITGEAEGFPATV
Method in brief: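 Reporter is a stably transfected luciferase under four estrogen responsive elements in VM7Luc4E2 cells expressing native full-length ER-alpha; inhibition of 0.1 nM (final) 17beta-estradiol-driven signal over 22 h is read by luminescence.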

[5] = qHTS assay to identify small molecule HDAC inhibitors (AID 1259364);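 also: wild-type HCT-116 cells with endogenous class I/II HDAC activity; top concentration of the series differs between compounds; nearly all actives have a fitted effect of over 45% in size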
Method in brief: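 Quantitative high-throughput format: overnight-seeded HCT-116 cells got compounds for 2 hr at 37C; HDAC-Glo I/II reagent added, 30 min RT, luminescence measured.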

[6] = qHTS assay to identify small molecule HDAC inhibitors - cell viability counter screen (AID 1259365); also: series mostly up to about 92 µM; nearly all actives have a fitted effect of over 50% in size
Method in brief: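 HCT-116 wild-type, overnight attachment; 2hr drug exposure, 37C; CellTiter-Glo luminescent ATP readout after 30min RT.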

[7] = qHTS assay to identify small molecule agonists of the sonic hedgehog signaling (Shh) pathway - cell viability counter screen (AID 1259366); also: nearly all actives have a fitted effect of over 50% in size
Method in brief: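 Compounds in DMSO were pin-transferred onto 3T3 Gli1-Luc cells that had settled 4hr; plates then stood 24hr at 37C and 5% CO2. One hour before the end, CellTiter-Fluor was added and fluorescence recorded.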

[8] = qHTS assay to identify small molecule antagonists of the sonic hedgehog signaling (Shh) pathway - cell viability counter screen (AID 1259367); also: nearly all actives have a fitted effect of over 55% in size
Method in brief: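 Fluorescence read-out (CellTiter-Fluor, 1 hr at 37C) taken after 23 hr compound treatment of 3T3 Gli1-Luc cells stimulated with conditioned medium. Cells were seeded at 2,000 per well and pre-incubated 4 hr.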

[9] = qHTS assay to identify small molecule agonists of the sonic hedgehog signaling (Shh) pathway (AID 1259368; calls by dose curve;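 also: NIH/3T3-derived 3T3Gli1-Luc cells carrying a stable Gli1-driven firefly luciferase reporter; series mostly up to about 92 µM; nearly all actives have a fitted effect of over 15% in size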)
Method in brief: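 Quantitative high-throughput format using a Gli1-driven firefly luciferase reporter line derived from NIH/3T3 cells. After a 24 hr compound treatment at 37 C and 5% CO2, luminescence reported Gli1 response element activity.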

[10] = qHTS assay to identify small molecule antagonists of the sonic hedgehog signaling (Shh) pathway (AID 1259369; calls by dose curve; also: nearly all actives have a fitted effect of over 45% in size; also: potency is read from the fitted curve at half-maximal effect)
Method in brief: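 Stable Gli1-Luc reporter NIH/3T3 clone; quantitative HTS in stimulated mode with conditioned medium. Luminescence measured after 24hr compound treatment at 37 C.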

[11] = qHTS assay to identify small molecule agonists of the androgen receptor (AR) signaling pathway in the presence of an antagonist - cell viability counter screen (AID 1259379);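 also: MDA-kb2 human breast cancer cells carrying an MMTV luciferase reporter; series mostly up to about 92 µM; nearly all actives have a fitted effect of over 25% in size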
Method in brief: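 Nilutamide-containing (3.0uM final) MDA-kb2 cultures, 3,000 cells/well, were treated with compounds across 15 concentrations. After 16 hr at 37C with no CO2, cell viability was determined by CellTiter-Fluor fluorescence in the luciferase assay wells.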

[12] = qHTS assay to identify small molecule agonists of the estrogen receptor beta (ER-beta) signaling pathway - cell viability counter screen (AID 1259380); also: nearly all actives have a fitted effect of over 30% in size
Method in brief: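 Steps: plate ER-beta-UAS-bla HEK293T cells, rest 6 hr; add compounds in DMSO; incubate 16 hr at 37C, 5% CO2; add FRET substrate 2 hr; add CellTiter-Glo, wait 30 min at room temperature; read luminescence.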

[13] = biological target: Estrogen receptor (Homo sapiens) (UniProt P03372); test: qHTS assay to identify small molecule agonists of the estrogen receptor alpha (ER-alpha) signaling pathway in the presence of an antagonist (AID 1259383; calls by dose curve; also: top concentration of the series differs between compounds; nearly all actives have a fitted effect of over 15% in size)
Method in brief: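 Readout was ERE-driven luciferase luminescence in VM7Luc4E2 cells, which express full-length ER-alpha endogenously. Compounds were tested at 15 concentrations for 22hr alongside 10.0nM ICI-182,780 (final concentration).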

[14] = biological target: Estrogen receptor beta (Homo sapiens) (UniProt Q92731); test: qHTS assay to identify small molecule agonists of the estrogen receptor beta (ER-beta) signaling pathway (AID 1259377; active = well fitted activation curve with a large enough effect in the signal ratio in the repeat runs, not every such curve was filed as active; the % refers to the signal ratio)
Sequence of Estrogen receptor beta (Homo sapiens) (Q92731 whole entry, looked up): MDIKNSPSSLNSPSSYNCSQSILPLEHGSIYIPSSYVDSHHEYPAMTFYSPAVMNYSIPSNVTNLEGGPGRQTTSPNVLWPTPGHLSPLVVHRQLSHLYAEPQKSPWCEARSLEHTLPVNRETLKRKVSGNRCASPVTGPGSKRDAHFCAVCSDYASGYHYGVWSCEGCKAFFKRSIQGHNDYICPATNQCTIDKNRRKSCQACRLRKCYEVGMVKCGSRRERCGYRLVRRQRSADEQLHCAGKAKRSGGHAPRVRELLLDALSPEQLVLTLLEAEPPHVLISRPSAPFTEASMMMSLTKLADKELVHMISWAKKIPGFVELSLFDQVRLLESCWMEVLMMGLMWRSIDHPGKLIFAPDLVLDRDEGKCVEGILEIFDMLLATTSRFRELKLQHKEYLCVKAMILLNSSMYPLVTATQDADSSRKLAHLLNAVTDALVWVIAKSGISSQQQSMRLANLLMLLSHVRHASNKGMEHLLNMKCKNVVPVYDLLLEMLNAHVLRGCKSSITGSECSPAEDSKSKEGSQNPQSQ
Method in brief: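 qHTS in ER-beta-UAS-bla HEK293T cells: 6 hr settling, then 16 hr compound at 37C, then LiveBLAzer substrate 2 h at RT before fluorescence reading.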

[15] = biological target: Estrogen receptor beta (Homo sapiens) (UniProt Q92731); test: qHTS assay to identify small molecule antagonists of the estrogen receptor beta (ER-beta) signaling pathway (AID 1259378; active = well fitted inhibition curve with a large enough effect in the signal ratio in the repeat runs, not every such curve was filed as active; the % refers to the signal ratio)
Method in brief: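 ER-beta-UAS-bla HEK293T cells in 2% charcoal-stripped FBS medium treated with compound plus 1nM final 17-beta-estradiol for 16 hr at 37C. Beta-lactamase reporter read by FRET substrate fluorescence after 2 hours at room temperature.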

[16] = qHTS assay to identify small molecule antagonists of the estrogen receptor beta (ER-beta) signaling pathway - cell viability counter screen (AID 1259382); also: series mostly up to about 92 µM; nearly all actives have a fitted effect of over 55% in size
Method in brief: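 Viability is scored by CellTiter-Glo luminescence (30 min, room temperature) in ER-beta-UAS-bla HEK293T wells already read for reporter fluorescence. Compound exposure lasts 16 hr at 37C alongside 1nM 17-beta-estradiol in charcoal-stripped serum medium.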

| Structure (SMILES) | Potency [1] | outcome [2] | outcome [3] | Potency [4] | Potency [5] | outcome [6] | Potency [7] | Potency [8] | outcome [9] | Potency [10] | Potency [11] | Potency [12] | outcome [13] | Potency [14] | outcome [15] | outcome [16] |
| --- | --- | --- | --- | --- | --- | --- | --- | --- | --- | --- | --- | --- | --- | --- | --- | --- |
| Cl/C=C/Cl | inactive | inactive | inactive | inactive | inactive | inactive | inactive | inactive | inactive | inactive | inactive | inactive | inactive |  |  |  |
| O=C(O)C(Br)Br | inactive | inactive | inactive | inactive | inactive | inactive | inactive | inactive | inactive | inactive | inactive | inactive | inactive | inactive | inactive |  |
| CNC(=O)O/N=C/C(C)(C)S(C)=O (stereo unspecified) | inactive | inactive | inactive | inactive | inactive | inactive | inactive | inactive |  | 39.1 µM (active) and inactive | inactive | inactive | inactive | inactive | inactive | inactive |
| CCCOC(=O)c1ccccc1C(=O)OCCC | inactive | inactive | inactive | inactive | inactive | inactive | inactive | inactive |  | inactive | inactive | inactive | inactive |  |  | inactive |
| N#Cc1ccccn1 | inactive | inactive | inactive | inactive | inactive | inactive | inactive | inactive | inactive | inactive | inactive | inactive | inactive | inactive | inactive |  |
